# Laboratory results reported in PubChem BioAssay (NCATS).
# Inconclusive results are not listed. The source made the active and inactive calls. Unless noted, the call rests on the fitted dose curve; in most records, active means well fitted curve in the direction sought with a large enough effect; inconclusive means small, poorly fitted or top-dose-only effect, or another doubt; inactive means no such curve, though single readings can be large; an effect the other way counts as inactive or inconclusive.
# What was measured:
# [1] = AP1 Signaling Pathway (AID 357; active means well fitted curve in either direction with a large enough effect, not every such curve was filed as active;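 further: ME-180 reporter cells stimulated with EGF at its EC50 level; on the % scale 0 is the no-effect control and ±100 the full control effect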); settings: ME-180 AP-1-bla reporter, EGF-induced, beta-lactamase ratio, 5 h; at 7.69 µM (top of the series) unless noted
# Method in brief: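 First, ME-180 AP-1-bla cells were cultured overnight at 37 °C in low-serum Opti-MEM. Next, titrated compounds with EC50 EGF were incubated 5 hours. Finally, CCF4 was added for 2.5 hours and the 460/530 nm ratio recorded.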
# [2] = target: Cytochrome P450 1A2 (Homo sapiens) (UniProt P05177); experiment: p450-cyp1a2 (AID 410; calls by dose curve; further: potency means the concentration at half of the fitted maximal effect)
# Chain of Cytochrome P450 1A2 (Homo sapiens) (P05177 whole entry, looked up): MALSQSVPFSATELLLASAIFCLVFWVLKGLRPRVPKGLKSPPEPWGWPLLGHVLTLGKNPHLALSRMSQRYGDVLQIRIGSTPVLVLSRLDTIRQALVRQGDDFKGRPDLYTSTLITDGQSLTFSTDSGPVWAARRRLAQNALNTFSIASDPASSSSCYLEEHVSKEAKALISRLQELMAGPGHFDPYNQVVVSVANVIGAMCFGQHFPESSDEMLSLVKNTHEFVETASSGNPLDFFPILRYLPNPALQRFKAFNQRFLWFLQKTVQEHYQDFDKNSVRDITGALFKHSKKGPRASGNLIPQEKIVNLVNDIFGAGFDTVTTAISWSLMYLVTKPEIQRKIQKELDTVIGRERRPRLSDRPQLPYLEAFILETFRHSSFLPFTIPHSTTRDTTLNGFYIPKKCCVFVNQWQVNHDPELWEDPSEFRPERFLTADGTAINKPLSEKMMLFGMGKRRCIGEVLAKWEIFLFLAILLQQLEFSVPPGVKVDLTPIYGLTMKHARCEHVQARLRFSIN
# Method in brief: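 20nM CYP1A2, 100uM Luciferin-ME (=Km), 100mM KPO4; cpd 10 min RT; +NADPH regen, 60 min RT; stop/detect 20 min; luminescence. Normalized to furafylline 57 uM = full inhibition.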
# [3] = NFAT Signaling Pathway (AID 444; active means well fitted curve in either direction with a large enough effect, not every such curve was filed as active;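 further: carbachol stimulus at about its EC50 of 1 µM final; on the % scale 0 is the no-effect control and ±100 the full control effect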); settings: Jurkat NFAT-bla M1, carbachol, beta-lactamase ratio, 5 h; at 7.69 µM (top of the series) unless noted
# Method in brief: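 Read-out: CCF4 FRET ratio (460 nm/530 nm) after 1 h RT dye loading, used for %activity and AC50 from titration series. Cells: Jurkat NFAT-β-lactamase/M1 line, treated with compound plus 1 uM carbachol for 5 h, 37 °C.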
# [4] = Stat Signaling Pathway (AID 446; active means well fitted curve in either direction with a large enough effect, not every such curve was filed as active;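 further: ME-180 cervical cancer cells given 40 pM IL-6 alongside compound; SIE-controlled beta-lactamase reporter measured as 460/530 nm FRET emission ratio; on the % scale 0 is the no-effect control and ±100 the full control effect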); settings: ME-180 (cervical carcinoma) SIE beta-lactamase reporter, IL-6 stimulated, 5 h; at 7.69 µM (top of the series) unless noted
# Method in brief: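 Emission at 460 and 530 nm (excitation 405 nm) reports SIE-controlled beta-lactamase in ME-180 cells. Cells received compound with 40 pM IL-6 for 5 hrs at 37 C; data scaled between 300 pM IL-6 and 125 nM JAK-inhibitor controls.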
# [5] = target: Glucocorticoid receptor (Homo sapiens) (UniProt P04150); experiment: GR-GFP Redistribution (AID 450;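 active means compounds whose dose series gives a full or clear partial fitted curve of increased nuclear translocation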; further: potency means the concentration at half of the fitted maximal effect); settings: U2OS GR-GFP nuclear translocation, laser cytometry, 2 h
# Chain of Glucocorticoid receptor (Homo sapiens) (P04150 whole entry, looked up, the tested form may be a part): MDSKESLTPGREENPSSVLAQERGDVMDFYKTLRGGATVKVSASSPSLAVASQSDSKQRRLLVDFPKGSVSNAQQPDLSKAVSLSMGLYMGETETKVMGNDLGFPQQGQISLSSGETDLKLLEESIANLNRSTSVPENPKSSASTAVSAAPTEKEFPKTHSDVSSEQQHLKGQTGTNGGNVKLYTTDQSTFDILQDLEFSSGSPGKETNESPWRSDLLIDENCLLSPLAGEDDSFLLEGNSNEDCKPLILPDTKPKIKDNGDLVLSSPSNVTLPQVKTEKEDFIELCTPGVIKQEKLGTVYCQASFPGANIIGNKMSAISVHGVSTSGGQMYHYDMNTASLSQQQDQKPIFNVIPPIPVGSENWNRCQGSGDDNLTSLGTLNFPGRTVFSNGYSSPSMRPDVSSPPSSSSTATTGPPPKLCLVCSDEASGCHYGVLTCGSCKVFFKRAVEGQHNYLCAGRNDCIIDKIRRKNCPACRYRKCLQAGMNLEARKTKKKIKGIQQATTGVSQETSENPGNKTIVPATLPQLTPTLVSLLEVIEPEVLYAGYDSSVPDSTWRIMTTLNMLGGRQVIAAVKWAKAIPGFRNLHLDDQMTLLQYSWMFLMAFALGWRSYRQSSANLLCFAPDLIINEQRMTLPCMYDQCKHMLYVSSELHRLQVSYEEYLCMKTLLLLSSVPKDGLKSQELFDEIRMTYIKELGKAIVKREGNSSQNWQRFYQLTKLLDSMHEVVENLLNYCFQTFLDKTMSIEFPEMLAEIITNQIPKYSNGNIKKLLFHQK
# [6] = target: Glucocorticoid receptor (Homo sapiens) (UniProt P04150); experiment: GR-EFC Redistribution (AID 451; calls by dose curve; further: potency means the concentration at half of the fitted maximal effect); settings: CHO-K1 GR-EFC translocation, beta-gal luminescence, 2 h
# Method in brief: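 Translocation of GR-ED fusion to nuclear EA restores b-gal, read by luminescence after 1 h room-temperature detection. Engineered CHO-K1 biosensor cells, 1,000/well, exposed 2 h at 37 C to titrations up to 46 uM final.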
# [7] = target: Mitogen-activated protein kinase 10 (Mus musculus) (UniProt Q61831); experiment: JNK3 AlphaScreen Assay (AID 530; active means well fitted curve in either direction with a large enough effect, not every such curve was filed as active;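 further: kinase came from lysate of stimulated human HepG2 cells; signal reports phosphorylation of biotinylated GST-cJun 1-79 at Ser73 with 10 µM ATP; on the % scale 0 is the no-effect control and ±100 the full control effect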)
# Method in brief: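 Kinase buffer: 20 mM Tris-HCl pH 7.6, 10 mM MgCl2, 1 mM DTT, 0.1 mM Na3VO4, 0.01% Tween-20; ATP 10 uM. Substrate biotin-GST-cJun(1-79), enzyme from activated HepG2 lysates. Detection by Ser73 phospho-antibody AlphaScreen.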
# [8] = target: Cytochrome P450 3A4 (Homo sapiens) (UniProt P08684); experiment: qHTS Assay for Activators of Cytochrome P450 3A4 (AID 885); further: nearly all actives have a fitted effect of over 65% in size
# Chain of Cytochrome P450 3A4 (Homo sapiens) (P08684 whole entry, looked up): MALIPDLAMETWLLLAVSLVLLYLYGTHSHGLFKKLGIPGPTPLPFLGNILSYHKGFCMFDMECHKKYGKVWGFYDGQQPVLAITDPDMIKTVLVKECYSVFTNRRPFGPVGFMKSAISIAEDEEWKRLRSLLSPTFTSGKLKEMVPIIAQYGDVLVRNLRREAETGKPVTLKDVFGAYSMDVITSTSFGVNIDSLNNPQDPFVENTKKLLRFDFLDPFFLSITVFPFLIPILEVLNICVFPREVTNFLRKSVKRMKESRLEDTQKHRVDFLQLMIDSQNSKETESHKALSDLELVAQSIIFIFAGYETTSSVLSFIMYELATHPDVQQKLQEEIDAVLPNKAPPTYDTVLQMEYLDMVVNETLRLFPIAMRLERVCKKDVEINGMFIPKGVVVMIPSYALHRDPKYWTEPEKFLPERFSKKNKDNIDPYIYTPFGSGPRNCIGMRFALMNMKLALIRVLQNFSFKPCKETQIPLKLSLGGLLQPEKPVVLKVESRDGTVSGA
# Method in brief: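 Activators are scored by enhanced luminescence from CYP3A4 conversion of luciferin-PPXE (25uM, equal to KM) to luciferin, after 60 min at RT with an NADPH-regenerating system.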
# [9] = target: Cytochrome P450 2D6 (Homo sapiens) (UniProt P10635); experiment: qHTS Assay for Inhibitors and Substrates of Cytochrome P450 2D6 (AID 891); further: potency means the concentration at half of the fitted maximal effect; nearly all actives have a fitted effect of over 60% in size
# Chain of Cytochrome P450 2D6 (Homo sapiens) (P10635 whole entry, looked up): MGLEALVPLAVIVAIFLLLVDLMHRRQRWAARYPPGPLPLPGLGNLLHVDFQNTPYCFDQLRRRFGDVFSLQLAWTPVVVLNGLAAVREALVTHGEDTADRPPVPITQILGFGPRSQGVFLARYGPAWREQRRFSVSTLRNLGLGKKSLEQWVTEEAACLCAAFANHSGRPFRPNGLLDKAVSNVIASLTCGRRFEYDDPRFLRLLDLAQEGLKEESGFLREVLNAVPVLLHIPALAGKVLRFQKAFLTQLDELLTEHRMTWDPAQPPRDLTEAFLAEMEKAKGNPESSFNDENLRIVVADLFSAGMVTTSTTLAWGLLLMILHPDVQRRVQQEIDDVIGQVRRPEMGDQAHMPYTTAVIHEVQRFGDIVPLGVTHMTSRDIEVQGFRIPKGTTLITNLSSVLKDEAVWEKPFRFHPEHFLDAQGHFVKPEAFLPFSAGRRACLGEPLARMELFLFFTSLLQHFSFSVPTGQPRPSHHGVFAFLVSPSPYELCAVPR
# Method in brief: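 Luminescent read-out of luciferin formed by 5 nM human CYP2D6 demethylating 30 uM Luciferin-ME EGE (Km level) over 60 min at room temperature after NADPH regeneration addition. Data normalized to full inhibition by 1.43 uM quinidine.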
# [10] = Counterscreen qHTS for small molecule stabilizers of the endoplasmic reticulum resident proteome: GLuc-NoTag assay (AID 1508627);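 further: SH-SY5Y cells given compound then 100 nM thapsigargin to empty ER calcium; 0% = thapsigargin alone and -100% = DMSO vehicle control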
# Method in brief: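 Counterscreen line: SH-SY5Y-GLuc-NoTag cells, treated with compound 19 hr before a 4 hr, 100 nM thapsigargin calcium depletion. Secreted Gaussia luciferase in the medium was measured by luminescence after coelenterazine was added (0.07x final), with cells unlysed.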
# [11] = Confirmatory qHTS for small molecule stabilizers of the endoplasmic reticulum resident proteome: Secreted ER Calcium Modulated Protein (SERCaMP) assay (AID 1508628); further: nearly all actives have a fitted effect of over 40% in size; further: potency means the concentration at half of the fitted maximal effect
# Method in brief: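 GLuc-SERCaMP-expressing SH-SY5Y cells, pretreated 16 h with compound, are challenged with thapsigargin to empty ER calcium stores; after 4 h, coelenterazine is added directly to the medium and luminescence is imaged.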
# [12] = Cell Viability qHTS for small molecule stabilizers of the endoplasmic reticulum resident proteome (AID 1508629); settings: cell viability counter-screen, 100 nM thapsigargin for final 4 h
# [13] = target: Lysosomal acid glucosylceramidase (Homo sapiens) (UniProt P04062); experiment: Glucocerebrosidase-p2 (AID 348; in the data active means potency below about 10 µM; further: potency means the concentration at half of the fitted maximal effect); settings: purified GBA, blue fluorogenic substrate, 40 min
# Chain of Lysosomal acid glucosylceramidase (Homo sapiens) (P04062 whole entry, looked up): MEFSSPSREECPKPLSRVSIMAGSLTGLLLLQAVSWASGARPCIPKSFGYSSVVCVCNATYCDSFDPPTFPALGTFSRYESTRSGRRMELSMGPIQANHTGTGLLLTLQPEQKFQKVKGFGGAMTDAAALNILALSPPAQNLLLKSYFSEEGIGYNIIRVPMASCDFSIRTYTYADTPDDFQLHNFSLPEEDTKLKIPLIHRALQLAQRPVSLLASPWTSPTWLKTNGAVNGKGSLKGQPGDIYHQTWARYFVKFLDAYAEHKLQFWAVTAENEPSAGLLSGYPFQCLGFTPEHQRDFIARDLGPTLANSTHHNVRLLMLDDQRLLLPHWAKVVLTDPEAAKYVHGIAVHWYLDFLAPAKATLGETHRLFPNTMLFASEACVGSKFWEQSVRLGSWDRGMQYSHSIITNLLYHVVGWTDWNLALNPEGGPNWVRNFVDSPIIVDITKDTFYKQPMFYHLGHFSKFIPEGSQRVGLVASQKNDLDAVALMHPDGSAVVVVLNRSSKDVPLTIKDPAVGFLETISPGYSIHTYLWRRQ
# Method in brief: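 Normal human glucocerebrosidase (0.2 nM) with blue fluorogenic substrate (80 uM final) in citrate/phosphate pH 5.9 with 10mM sodium taurocholate, 0.01% tween-20; 40 min RT, NaOH/glycine stop; fluorescence Ex 365/Em 440; AC50 from a titration from 0.6 nM upwards.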
# [14] = target: 3',5'-cyclic-AMP phosphodiesterase 4B (Homo sapiens) (UniProt Q07343); experiment: qHTS Assay for Inhibitors of PDE-IV (AID 607; active means well fitted activation curve with a large enough effect in the main read-out, with a control signal flat, not every such curve was filed as active; further: % of control where 0% means no effect)
# Chain of 3',5'-cyclic-AMP phosphodiesterase 4B (Homo sapiens) (Q07343 whole entry, looked up): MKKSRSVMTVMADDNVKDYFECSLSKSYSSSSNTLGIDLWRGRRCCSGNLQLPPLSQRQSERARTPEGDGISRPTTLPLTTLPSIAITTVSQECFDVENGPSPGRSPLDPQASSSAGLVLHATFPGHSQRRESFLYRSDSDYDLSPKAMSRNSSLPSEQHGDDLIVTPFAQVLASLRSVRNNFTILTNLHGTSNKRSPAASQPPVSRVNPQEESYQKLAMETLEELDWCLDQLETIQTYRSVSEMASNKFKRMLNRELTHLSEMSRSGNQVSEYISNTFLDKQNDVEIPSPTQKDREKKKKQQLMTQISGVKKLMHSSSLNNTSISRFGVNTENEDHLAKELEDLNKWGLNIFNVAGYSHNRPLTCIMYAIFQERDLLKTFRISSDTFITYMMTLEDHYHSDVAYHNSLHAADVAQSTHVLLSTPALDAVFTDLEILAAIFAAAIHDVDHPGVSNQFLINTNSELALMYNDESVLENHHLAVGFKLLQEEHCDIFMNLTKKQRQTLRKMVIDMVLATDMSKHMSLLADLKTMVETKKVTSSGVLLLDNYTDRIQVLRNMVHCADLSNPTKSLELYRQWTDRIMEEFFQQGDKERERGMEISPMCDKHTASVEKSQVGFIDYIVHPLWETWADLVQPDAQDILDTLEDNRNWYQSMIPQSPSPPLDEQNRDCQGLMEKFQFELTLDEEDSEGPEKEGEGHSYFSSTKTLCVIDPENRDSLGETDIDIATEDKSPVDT
# Method in brief: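 The readout is membrane depolarisation from a cAMP-sensing CNG channel, detected with a potential dye at ex 535/em 590. Cells were HEK293-derived (endogenous PDE-IV) at 1000 cells/well, titrated up to 22.9 uM final.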
# [15] = qHTS Assay for Lipid Storage Modulators (AID 1519; calls by dose curve); settings: Drosophila S3 cells, BODIPY lipid droplet/cell ratio, laser cytometry, cells loaded with oleic acid
# Method in brief: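 Cells seeded at 5,000 per well were treated with compounds over a concentration series and loaded with oleic acid (400 uM, as added). Lipid droplet fluorescence (488 nm excitation, 500-530 nm channel) was read by laser-scanning cytometry and normalized to 20 uM Triacsin C.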
Structure (SMILES),"activity change, negative = inhibition [1]",Potency [2],"activity change, negative = inhibition [3]","activity, negative = inhibition [4]",Potency [5],Potency [6],outcome [7],Potency [8],Potency [9],Potency [10],Potency [11],max response [12],Potency [13],Potency [14],"activity change, negative = inhibition ([15]; at 57.5 µM (top of the series))",max response ([15]; measured here: cell count channel max response) [%],max response ([15]; measured here: lipid channel max response) [%]
CCNc1ncc2nc(CCc3ccccc3)c(=O)n(CCOC)c2n1,0.721% (inactive),2 µM (active),2.18% (inactive),-8.07% (inactive),> 9.22 µM (inactive),> 46 µM (inactive),inactive,inactive,398 nM (active),inactive,35.5 µM (active),18.6% (inactive),,,,,
O=C(c1ccccc1)N1CCN(Cc2cccc(Oc3ccccc3)c2)CC1,,,,,,,,,,inactive,,,,,,,
O=C(Nc1cccc(F)c1)N1CCC2(CC1)CCN(S(=O)(=O)c1ccccc1)CC2,-14.1% (inactive),,11.4% (inactive),-8.13% (inactive),,> 46 µM (inactive),inactive,,,inactive,inactive,3.59% (inactive),> 11.4 µM (inactive),inactive,-0.528% (inactive),0.271,1.82
